Among the test systems are SK-MEL-2 melanoma; EKVX NSCLC; SN12C renal; UO-31 renal; TK-10 renal; ACHN renal; CAKI-1 renal; A498 renal; CCRF-CEM leukemia; MOLT-4 leukemia.
What all share (experiment): NCI-60 one-dose screen, 48 h (100 = growth as untreated, 0 = no growth, -100 = all killed)
Holding throughout (details): 10 µM unless noted

This is part of a sample that, as a whole, favours compounds with a hit. Of some 83,000 tested, about 20% had one in any assay.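 Note: values are percent growth. 100 is the growth of untreated cells, values between 100 and 0 indicate rising inhibition; between -100 and 0 indicates cell death.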 Unmarked numbers belong to inactive results. Calls of active or inactive are those of the source. Rule for the calls: active = growth percent below 10; inactive = the rest.

On to `CC(=O)OCCCCCCn1c2ccccc2c2c3c(c4c5ccccc5n(C)c4c21)C(=O)N(O)C3=O`, for which the growth in the assay on SK-MEL-2 melanoma is 84.6%; in the assay with EKVX NSCLC, 98.6%; with SN12C renal, 70%; in the assay on UO-31 renal, 50%; in the assay with TK-10 renal, 80.6%; with ACHN renal, 74.9%. The growth with CAKI-1 renal is 4.21% (active); in the assay on A498 renal it was 52.9%; in the assay on CCRF-CEM leukemia it was 34.3%; with MOLT-4 leukemia, 10.9%.
As to `Cc1ccnc2c(OCc3ccccc3)cccc12`, the growth with SK-MEL-2 melanoma is 105%; with EKVX NSCLC, 78.6%; in the assay on SN12C renal, 88.8%; with UO-31 renal it was 64.3%; in the assay on TK-10 renal, 102%; in the assay with ACHN renal, 89.3%. Besides, the growth in the assay with CAKI-1 renal is 86.1%; in the assay with A498 renal, 90.3%; in the assay on CCRF-CEM leukemia, 108%; with MOLT-4 leukemia, 98%.
With `CC1=NN(c2ccc(S(=O)(=O)O)cc2Cl)C(=O)C1`, the growth is 112% in the assay with SK-MEL-2 melanoma; 101% with EKVX NSCLC; 100% in the assay with SN12C renal; 89.2% with UO-31 renal; 101% in the assay with TK-10 renal; 105% in the assay with ACHN renal. The growth was 85.1% in the assay with CAKI-1 renal, 102% with A498 renal, 99.1% with CCRF-CEM leukemia and 123% in the assay with MOLT-4 leukemia.
For the compound `Cc1csc(-c2ccc3c(c2)COC3(CCCN(C)C)c2ccc(F)cc2)c1` (stereo not given), the growth with SK-MEL-2 melanoma is 25.8%; in the assay with EKVX NSCLC, 72.2%; in the assay on SN12C renal, 62.7%; with UO-31 renal, 44.7%; in the assay with TK-10 renal, 55%; in the assay on ACHN renal it was 63.6%. The growth with CAKI-1 renal is 27.7%; in the assay with A498 renal, 86.2%; in the assay on CCRF-CEM leukemia, 11.3%; in the assay on MOLT-4 leukemia it was -17.4% (active).
For the compound `O=C(/C=C/c1cccc2ccccc12)Nc1ncc(Cc2ccccc2)s1`, the growth was 43.4% with SK-MEL-2 melanoma; 20.3% in the assay with EKVX NSCLC; 32.1% with SN12C renal; 32.2% in the assay on UO-31 renal; 31.7% with TK-10 renal; 20.8% in the assay on ACHN renal. Further, the growth was 22.5% in the assay on CAKI-1 renal, -10.8% (active) in the assay with A498 renal, 10.4% in the assay on CCRF-CEM leukemia and 18% in the assay with MOLT-4 leukemia.
In the case of `C=C(C)[C@@H]1CC[C@]2(CN)CC[C@]3(C)[C@H](CC[C@@H]4[C@@](C)(CCCN)[C@H](C(=C)C)CC[C@]43C)[C@@H]12`, the growth is 107% in the assay with SK-MEL-2 melanoma; 102% in the assay on EKVX NSCLC; 82.5% with SN12C renal; 63% in the assay on UO-31 renal; 119% in the assay with TK-10 renal; 99.1% in the assay on ACHN renal. Besides, the growth with CAKI-1 renal is 75.5%; in the assay with A498 renal it was 88.7%; in the assay with CCRF-CEM leukemia, 66.6%; with MOLT-4 leukemia it was 57%.
Turning to `O=C1c2cccc3cccc(c23)C(=O)N1CC#Cc1ccc2c3c(cccc13)C(=O)N(CCO)C2=O`, the growth was 102% in the assay with SK-MEL-2 melanoma; 76.3% with EKVX NSCLC; 90.7% with SN12C renal; 57.3% in the assay on UO-31 renal; 165% in the assay with TK-10 renal; 87.1% in the assay with ACHN renal. For the same compound, the growth in the assay with CAKI-1 renal was 56.8%; in the assay on A498 renal, 105%; in the assay on CCRF-CEM leukemia it was 80.6%; with MOLT-4 leukemia, 62.3%.
Take `CC1(c2ccccc2)OC1C(=O)O` (stereo not given): the growth in the assay on SK-MEL-2 melanoma is 107%; in the assay on EKVX NSCLC, 107%; in the assay on SN12C renal, 106%; with UO-31 renal it was 84.5%; in the assay on TK-10 renal, 102%; in the assay with ACHN renal, 102%. The growth with CAKI-1 renal was 94%; in the assay on A498 renal, 109%; in the assay with CCRF-CEM leukemia, 101%; in the assay with MOLT-4 leukemia, 101%.
On to `Nc1ncnc2nc(Br)[nH]c12`, for which the growth is 102% in the assay with SK-MEL-2 melanoma; 105% in the assay with EKVX NSCLC; 100% in the assay on SN12C renal; 101% with UO-31 renal; 96.2% in the assay on TK-10 renal; 98.7% in the assay with ACHN renal. Besides, the growth in the assay on CAKI-1 renal was 93%; in the assay on A498 renal it was 98.1%; in the assay with CCRF-CEM leukemia, 94.3%; in the assay on MOLT-4 leukemia, 96.1%.
In the case of `COc1cc2nc(Cl)nc(Nc3cccc(C(=O)/C=C/c4ccc(F)cc4)c3)c2cc1OC`, the growth was 93.9% in the assay on SK-MEL-2 melanoma; 71.1% in the assay with EKVX NSCLC; 51.6% with SN12C renal; 53.9% with UO-31 renal; 155% in the assay on TK-10 renal; 20% with ACHN renal. Also, the growth in the assay on CAKI-1 renal was 56.5%; in the assay on A498 renal, 86.5%; in the assay with CCRF-CEM leukemia, 15.5%; in the assay with MOLT-4 leukemia, 35.7%.
As to `COC(=O)[C@]12CC[C@@H](C)[C@H](C)[C@@H]1C1=CC[C@@H]3[C@@]4(C)C[C@@H](O)OC[C@](C)(C=O)C4C(=O)C[C@@]3(C)[C@]1(C)CC2` (stereo not given in full), the growth in the assay with SK-MEL-2 melanoma was -22.4% (active); in the assay with EKVX NSCLC, 21%; with SN12C renal, 11.4%; in the assay with UO-31 renal, 7.68% (active); in the assay with TK-10 renal, 9.25% (active); in the assay on ACHN renal, 7.86% (active). Besides, the growth is 7.25% (active) with CAKI-1 renal, -0.985% (active) in the assay on A498 renal, -7.54% (active) with CCRF-CEM leukemia and -9.93% (active) in the assay with MOLT-4 leukemia.
Regarding `Nc1c2c(nc3ccc(Br)cc13)CC(c1ccccc1)CC2=O` (stereo not given), the growth with SK-MEL-2 melanoma was 59.2%; with EKVX NSCLC it was 27.2%; with SN12C renal it was 51.3%; in the assay with UO-31 renal, 53.1%; in the assay on TK-10 renal, 85.7%; in the assay on ACHN renal, 57.7%. Also, the growth in the assay on CAKI-1 renal was 47.2%; in the assay with A498 renal it was 1.16% (active); with CCRF-CEM leukemia it was 19.7%; in the assay on MOLT-4 leukemia it was 29.3%.
With `N#CC1=C(N)Oc2c(c(N)nn2-c2ccccc2)C1c1ccc(Cl)cc1` (stereo not given), the growth with SK-MEL-2 melanoma was 103%; with EKVX NSCLC, 90.7%; with SN12C renal, 97.8%; in the assay with UO-31 renal it was 61.2%; in the assay on TK-10 renal, 152%; with ACHN renal it was 93.1%. The growth was 86.8% in the assay on CAKI-1 renal, 97.8% with A498 renal, 101% in the assay on CCRF-CEM leukemia and 98.8% in the assay on MOLT-4 leukemia.
On to `c1cc(N2CCCC2)c2nc(-c3[nH]ncc3Nc3ncnc4[nH]ccc34)[nH]c2c1`, for which the growth in the assay with SK-MEL-2 melanoma was -42.1% (active); in the assay on EKVX NSCLC, -31% (active); in the assay on SN12C renal it was -13.7% (active); with UO-31 renal, -20.3% (active); with TK-10 renal it was -26.4% (active); in the assay on ACHN renal, -14.6% (active). The growth in the assay on CAKI-1 renal is -33.2% (active); in the assay on A498 renal, -79.5% (active); with CCRF-CEM leukemia it was 1.97% (active); in the assay with MOLT-4 leukemia it was 1.93% (active).

For the origin of these results see PubChem BioAssay (NCI).
